HSP90 inh = blocks HSP90-mediated luciferase refolding in reticulocyte lysate. Rabbit reticulocyte lysate, luciferase refolding luminescence, 3 h. inhibition, % at 5.6 µM. 0.91% of 290,000 active;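 active = inhibition above the screen-wide mean plus 3 SD, computed separately per campaign, cut at about 16% in these data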;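 note: inhibitors lower the luminescence because luciferase stays unfolded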
Platelet DG rel = platelet dense granule release activity; 0.22% of 300,000 active; human platelet-rich plasma, SFLLRN dense granule ATP release, luminescence; inhibition, %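 (compounds screened at 7.5 µM in platelet-rich plasma)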;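 active = mean replicate score, as percent of positive control, at or above 50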
SENP8 block-1 = SENP8 (human) protease inhibition. recombinant SENP8, Nedd8 substrate fluorescence. inhibition, % at 20 µM. 0.64% of 360,000 active. AID 602440; in the data active = inhibition mostly above about 40%, no sharp cut-off; inactive = mostly below about 27%
SENP7 inh = SENP7 protease inhibition; Q9BQF6; 1.5% of 330,000 active; recombinant SENP7, Z-RLRGG-aminoluciferin luminescence, 40 min; inhibition, % at 5 µM;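 active = inhibition above about 50% at the single test dose, limit read from the data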
Target sequence (Q9BQF6 706-1050 limits assumed): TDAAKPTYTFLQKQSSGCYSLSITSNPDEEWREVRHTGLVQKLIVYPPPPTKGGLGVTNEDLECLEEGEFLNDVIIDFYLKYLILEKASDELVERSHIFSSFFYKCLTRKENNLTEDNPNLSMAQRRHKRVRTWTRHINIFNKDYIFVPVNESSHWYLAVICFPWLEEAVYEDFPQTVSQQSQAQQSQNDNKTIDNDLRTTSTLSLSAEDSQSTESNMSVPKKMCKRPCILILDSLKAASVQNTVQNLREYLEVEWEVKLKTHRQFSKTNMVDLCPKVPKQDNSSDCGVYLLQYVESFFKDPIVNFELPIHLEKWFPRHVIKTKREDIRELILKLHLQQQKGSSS
SENP6 inh = blocks the human protease SENP6; Q9GZR1; Recombinant SENP6 catalytic domain, aminoluciferin luminescence; inhibition, % at 10 µM; 1.8% of 330,000 active;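 active = inhibition above about 50% at the single tested dose, limit read from the data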
SENP8 block-2 = SENP8 protease inhibition | Q96LD8 | purified SENP8, Z-RLRGG-aminoluciferin cleavage, luminescence | inhibition, % at 10 µM | 1.2% of 330,000 active | AID 2540; in the data active = inhibition above about 50%
SENP8 confirm = confirmation of human SENP8 protease inhibitors; Recombinant SENP8, Z-RLRGG-aminoluciferin luminescence, 60 min; inhibition, % at 12.5 µM; shares compounds with SENP7 inh; 40% of 6,200 active;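 active = mean inhibition across replicates above about 50%, limit read from the data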
SENP6 confirm = confirmation of human SENP6 protease inhibitors. shares compounds with SENP7 inh. recombinant SENP6, Z-RLRGG-aminoluciferin luminescence. inhibition, % at 12.5 µM. 58% of 6,200 active. AID 488915
SENP7 confirm = human SENP7 inhibition, confirmed | shares compounds with SENP7 inh | recombinant SENP7, Z-RLRGG-aminoluciferin luminescence, 40 min | inhibition, % at 12.5 µM | 69% of 6,200 active | AID 488917
Casp3 select = selectivity test for SENP inhibitors: human caspase-3 inhibition. shares compounds with SENP7 inh. purified caspase-3, Z-DEVD-aminoluciferin luminescence, 60 min. inhibition, % at 12.5 µM. 60% of 6,200 active;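 active = mean inhibition above about 50%, limit read from the data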
Target sequence (P42574 28-227 limits assumed): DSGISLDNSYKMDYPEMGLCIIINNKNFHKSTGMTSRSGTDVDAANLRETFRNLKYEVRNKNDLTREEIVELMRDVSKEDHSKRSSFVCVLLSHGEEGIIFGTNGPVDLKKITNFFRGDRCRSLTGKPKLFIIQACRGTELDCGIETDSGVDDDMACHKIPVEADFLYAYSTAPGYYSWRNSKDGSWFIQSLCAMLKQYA
SENP luc ctr = counter-screen for SENP inhibitors: luminescence interference. 39% of 6,200 active. inhibition, % at 12.5 µM. Pre-incubated SENP8/Z-RLRGG-aminoluciferin, luciferase luminescence interference. shares compounds with SENP7 inh. AID 488919;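 active = mean inhibition above about 50% when retested at one dose, limit read from the data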
A number is an active result; . = inactive; / = no result shown. Hits are enriched below; roughly 2.8% of the tested compounds scored in any of these assays.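 Rule for the calls, unless noted: active = mean inhibition above about 50% in the one-dose retest (limit read from the data); inactive = the rest.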

SMILES | HSP90 inh | Platelet DG rel | SENP8 block-1 | SENP7 inh | SENP6 inh | SENP8 block-2 | SENP8 confirm | SENP6 confirm | SENP7 confirm | Casp3 select | SENP luc ctr
CC(=O)OC(C=C(C)C)C/C(C)=C/COc1c2ccoc2cc2oc(=O)ccc12 (stereo not given) | / | / | . | / | / | / | / | / | / | / | /
COc1ccc(OCc2ccc(C(=O)O)cc2)cc1 | . | . | . | 68 | 84 | 51 | 81 | 76 | 94 | 62 | 78
Cc1ccccc1OC1CCN(C(=O)c2cc(COc3ccccc3)on2)CC1 | . | . | . | . | . | . | / | / | / | / | /
O=[N+]([O-])c1ccc(/C=N/Nc2ncccc2[N+](=O)[O-])s1 | / | . | . | 91 | . | . | . | . | . | . | .
Cc1ccsc1C(=O)Nc1ccc(C(=O)O)cc1 | . | / | . | 85.7 | . | 79.1 | . | 78.1 | 95.4 | 95.8 | 80.6
CCCc1cc(=O)[nH]c(SCC(=O)N(CCOC)c2c(N)n(Cc3ccccc3)c(=O)[nH]c2=O)n1 | / | . | . | . | . | . | / | / | / | / | /
Cc1cc(-c2ccccc2)nc(SCc2ccc(C(=O)O)cc2)n1 | . | . | . | . | . | . | / | / | / | / | /
CN(C(=O)c1cccc(NC(=O)Cc2ccc(NC(=O)C3CCCN(S(=O)(=O)c4cccc([N+](=O)[O-])c4)C3)cc2)c1)C1CCC1 (stereo not given) | / | / | . | / | / | / | / | / | / | / | /
CN(C)c1ccc(/C=N/N=C/c2ccccc2O)cc1 | . | . | . | 97 | 86 | 84 | . | 58 | 61 | 59 | .
N=C1/C(=C/c2ccc(-c3cccc(C(=O)O)c3)o2)C(=O)N=C2SC=C(c3ccccc3)N12 | . | . | . | . | 65 | . | . | . | . | . | .
CCOC(=O)c1csc(Nc2nc3ccc(F)cc3s2)n1 | . | . | . | . | 58 | . | . | . | . | . | .
CNc1nc(-c2ccc(Cl)cc2)cs1 | . | . | . | . | 62 | . | 54 | 58 | 82 | 51 | .
CCOC(=O)C1=C(CS(=O)(=O)c2ccccc2)NC(=O)NC1c1cc(OC)c(O)c(OC)c1 (stereo not given) | . | . | . | . | . | . | / | / | / | / | /
Cc1ccc(Nc2nc(N)c3ccccc3n2)cc1Cl | . | 52 | . | 98 | 97 | 97 | 99 | 100 | 103 | 93 | 85
c1ccc(-c2nc3ccccc3s2)nc1 | . | . | . | 79 | 90 | 76 | . | 89 | 99 | 89 | .
NC(=O)c1ccsc1NC(=O)C1CCCN1S(=O)(=O)c1ccc(Cl)cc1 (stereo not given) | . | . | . | . | . | . | / | / | / | / | /
NS(=O)(=O)c1ccc2nc(NC(=O)Nc3ccccc3F)sc2c1 | . | . | . | 59 | 76 | 59 | 69 | 71 | 90 | 58 | 76
O=C(Nc1cc(C(F)(F)F)ccc1Cl)C(Sc1nnc(-c2cccs2)o1)c1ccccc1 (stereo not given) | . | . | . | . | 81 | 76 | . | . | . | . | .
NS(=O)(=O)c1ccc(CCNC(=O)c2cccc(S(=O)(=O)N3CCCC3)c2)cc1 | / | / | . | . | . | . | / | / | / | / | /
O=C(CCC1CCCN(C(=O)c2cccc(F)c2)C1)N1CCN(c2ccccn2)CC1 (stereo not given) | . | . | . | . | . | . | / | / | / | / | /
O=C(c1cccc(F)c1)N1CCCc2ccccc21 | . | . | . | . | . | . | / | / | / | / | /
Cc1ccccc1OCc1nnc(SCC(=O)Nc2ccc3nc(SCC(=O)Nc4ccccc4)sc3c2)n1C | . | . | . | . | . | . | / | / | / | / | /
O/C(=C\c1ccc2ccccc2n1)c1ccncc1 | / | . | . | 97 | 98 | 90 | 94 | 94 | 102 | 97 | 94
COc1cc2nc(Nc3ccc(C)c(Cl)c3)nc(N)c2cc1OC | . | . | . | . | . | . | / | / | / | / | /
COc1ccc(-n2nc(N)c(C(N)=O)n2)cc1 | . | . | . | . | . | . | / | / | / | / | /
SMILES | HSP90 inh | Platelet DG rel | SENP8 block-1 | SENP7 inh | SENP6 inh | SENP8 block-2 | SENP8 confirm | SENP6 confirm | SENP7 confirm | Casp3 select | SENP luc ctr
CC(=O)N(c1ccccc1C)C1CCCC1 | . | . | . | . | . | . | / | / | / | / | /
COCc1nnc(NC(=O)c2sc3ccccc3c2Cl)s1 | . | . | . | . | 55 | . | . | . | 76 | 61 | 66
N#CCSc1ccc(-c2nc3ccccc3[nH]2)cn1 | . | . | . | 68 | . | . | 71 | 68 | 89 | 82 | 74
CC(NC(=O)Cc1ccc(Br)cc1)c1ccccc1 (stereo not given) | . | . | . | . | . | . | / | / | / | / | /
Cc1cc(-c2nc3ccccc3s2)ccc1N | / | / | . | / | / | / | / | / | / | / | /
COc1cccc(NC(=O)CN(C)S(=O)(=O)/C=C/c2ccccc2)c1 | / | / | . | . | . | . | / | / | / | / | /
Cc1occc1C(=O)N/N=C/c1ccc(-c2ccccc2)cc1 | 45.3 | 92.5 | . | 100.2 | 99.0 | 97.5 | 71.3 | 99.8 | 102.6 | 98.5 | 69.9
Nc1cc(OCc2ccccc2)ccc1OCc1ccccc1 | / | / | . | / | / | / | / | / | / | / | /
CCOC(=O)N1CCN(S(=O)(=O)c2ccc(OC)c(C(=O)N3CCCCC3)c2)CC1 | . | . | . | . | . | . | / | / | / | / | /
CCOc1ccccc1N(C)S(=O)(=O)c1ccc2c(c1)CC(C)N2C(=O)C1CC1 (stereo not given) | . | . | . | . | . | . | / | / | / | / | /
COc1ccc2nc(NC(=O)c3cccc(OCc4c(C)noc4C)c3)sc2c1 | . | . | . | . | 59.9 | . | . | . | 70.9 | . | .
COc1cccc(C(=O)O/N=C(\N)c2ccncc2)c1OC | . | . | . | . | . | . | / | / | / | / | /
CCOC(=O)[C@]12CCCC=C1N(Cc1ccc3c(c1)OCO3)C(=O)[C@H](CC(=O)N1CCC(c3ccccc3)CC1)C2 | / | / | . | / | / | / | / | / | / | / | /
Cc1oc2ccc(OCc3ccccc3F)cc2c1C(=O)O | . | . | . | . | 77 | 53 | 61 | 57 | 83 | 74 | 69
Cn1cnnc1SCC(=O)c1cc2ccccc2oc1=O | . | . | . | 67 | . | . | . | . | . | . | .
CC(=O)c1cccc2c(O)c(C3=Nc4ccccc4C3=O)[nH]c12 | . | . | . | . | 54 | 59 | . | 60 | . | . | .
CCOC(=O)c1c(N)n(CCOC(=O)c2cccs2)c2nc3ccccc3nc12 | . | . | . | . | 84 | . | . | . | . | . | .
O=C(CS(=O)(=O)c1ccc(Cl)cc1)N1CCN(c2ccccc2)CC1 | / | / | . | / | / | / | / | / | / | / | /
COc1ccc(OC)c(S(=O)(=O)Nc2ccc(O)c3ccccc23)c1 | . | . | . | . | . | . | / | / | / | / | /

Screening data as filed in PubChem.
